# Assay outcomes deposited in PubChem by National Center for Advancing Translational Sciences (NCATS).
# ClpP mod – qHTS Assay for Activators of ClpP; ATP-dependent Clp protease proteolytic subunit (Bacillus subtilis (strain 168)), P80244; purified B. subtilis ClpP, FRET peptide cleavage, 20 min; Potency, µM (highest dose often 57.5 µM), for the others: at the top dose activity change, negative = active; 1.9% of 340,000 active; AID 651965, 2013; active = well fitted falling curve with a large enough effect; inconclusive = small, poorly fitted or top-dose-only effect; inactive = no such curve, though single readings can be large or run the other way; also: potency is read from the fitted curve at half-maximal effect; the source files actives as falling curves though it sought activators and does not explain the sign; nearly all actives have a fitted effect of over 65% in size
# Target sequence (P80244 whole entry, looked up): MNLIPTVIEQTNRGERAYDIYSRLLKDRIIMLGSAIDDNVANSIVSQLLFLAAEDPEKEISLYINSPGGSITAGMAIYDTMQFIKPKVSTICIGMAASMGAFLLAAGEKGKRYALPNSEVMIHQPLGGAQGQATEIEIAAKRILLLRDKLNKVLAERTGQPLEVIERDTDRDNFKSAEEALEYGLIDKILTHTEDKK
#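 Purified B. subtilis ClpP, 10 microg/mL final in Tris/HCl pH8 with KCl, BSA, glycerol and Tween-20, cleaved an Abz/nitrotyrosine-quenched decapeptide. Fluorescence (ex 320, em 430) was read at 0 and 20 min at room temperature. Delta was normalized to 5.8 microM ADEP and DMSO/no-enzyme controls.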
# DRD3 antagonist – qHTS of D3 Dopamine Receptor Antagonist: qHTS; D(3) dopamine receptor (Homo sapiens), P35462; D3R cells, DiscoveRx beta-arrestin luminescence, antagonist mode; active compounds read low; max response, negative = inhibition, %; 2.5% of 360,000 active; in the data active = max response below about -50%; inconclusive = no clear call, values can overlap the other calls; also: % is scaled to controls: 0 for no effect and ±100 for the full control effect
# Target sequence (P35462 whole entry, looked up): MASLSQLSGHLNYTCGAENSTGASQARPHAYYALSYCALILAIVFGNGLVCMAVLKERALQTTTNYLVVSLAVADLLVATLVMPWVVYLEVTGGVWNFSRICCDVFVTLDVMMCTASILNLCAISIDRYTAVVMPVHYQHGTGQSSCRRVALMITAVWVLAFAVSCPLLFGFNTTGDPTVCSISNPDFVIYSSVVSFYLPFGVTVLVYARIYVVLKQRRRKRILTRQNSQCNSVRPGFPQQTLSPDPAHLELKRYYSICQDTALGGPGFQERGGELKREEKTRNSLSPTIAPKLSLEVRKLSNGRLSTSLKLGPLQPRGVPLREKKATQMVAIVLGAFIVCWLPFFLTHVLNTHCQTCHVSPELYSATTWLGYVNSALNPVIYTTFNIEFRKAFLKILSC
#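 Cells plated overnight at 1500 cells/well, then exposed to library compounds with dopamine controls for 90 minutes at 37 degrees C. DiscoveRx reagent added for 30–60 minutes at room temperature; luminescence read, quantitative HTS format.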
# IL1B secr inh – qHTS for Inhibitors of Inflammasome Signaling: IL-1-beta AlphaLISA Primary Screen; activity change, % at 57.5 µM; 4.7% of 360,000 active; THP-1 LPS/ATP IL-1B secretion, AlphaLISA, 16 h; active compounds read low; in the data active = activity change below about -50%; inconclusive = mostly about -30% to -49%; also: % is scaled to controls: 0 for no effect and ±100 for the full control effect
#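 Secreted IL-1B measured by AlphaLISA bead assay after 16 h compound exposure of THP-1 cells; compounds (final up to 57.5 uM) added 1 h before LPS (250 ng/mL) and ATP (1.25 mM) stimulation; lower signal means less secretion.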
# DRD3 agonist – qHTS of D3 Dopamine Receptor Agonist: qHTS | D(3) dopamine receptor (Homo sapiens), P35462 | D3R DiscoveRx beta-arrestin cells, luminescence, 90 min | max activation, % | 0.58% of 410,000 active | AID 652048, 2013; in the data active = max activation above about 30%; also: 0% is about no effect
#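 Agonist-mode cell screen: cells plated at 1500/well and incubated overnight at 37 °C, then exposed to library compounds for 90 min at 37 °C. Detection reagent was added for 30–60 min at room temperature, and luminescence was read.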
# DT40 TDP1 no CPT – qHTS for Inhibitors of human tyrosyl-DNA phosphodiesterase 1 (TDP1): qHTS in cells in absence of CPT | DT40 Tdp1-/- hTDP1 cells, no CPT, ATP luminescence, 48 h | Potency, µM (highest dose often 46.2 µM), for the others: top-dose activity change, negative = growth inhibition, usual class: inhibitors | 15% of 420,000 active; also: potency is read from the fitted curve at half-maximal effect; % is scaled to controls: 0 for no effect and ±100 for the full control effect; nearly all actives have a fitted effect of over 55% in size
#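 Stably hTDP1-transfected Tdp1-null chicken DT40 cells were treated with library compounds minus camptothecin and grown for at least 48 hr at 37 °C, after which cellular ATP was quantified by luminescence.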
# DT40 TDP1 CPT – qHTS for Inhibitors of human tyrosyl-DNA phosphodiesterase 1 (TDP1): qHTS in cells in presence of CPT; 12% of 420,000 active; chicken DT40 Tdp1-/-;hTDP1 cells + 20 nM CPT, ATP luminescence, 48 h; Potency, µM (doses to about 46.2 µM), for the others: at the highest dose activity change, negative = growth inhibition, actives largely listed as inhibitors; also: potency is read from the fitted curve at half-maximal effect; % is scaled to controls: 0 for no effect and ±100 for the full control effect; nearly all actives have a fitted effect of over 55% in size
#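 Chicken DT40 Tdp1-/- cells complemented with human TDP1, 400 cells/well, exposed to compounds plus 20 nM camptothecin for at least 48 h at 37 C; viability read as ATP content by CellTiter-Glo luminescence.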
# An asterisk follows results filed as active; u = inconclusive; x = no result given. Rows were chosen to be rich in hits. Some 21% of all compounds tested hit in one or more screens of this group. Unless noted, calls follow the shape of the dose curve; as a rule, active = well fitted inhibition curve with a large enough effect; inconclusive = small, poorly fitted or top-dose-only effect; inactive = flat fitted curve, though single readings scatter.
SMILES,ClpP mod,DRD3 antagonist,IL1B secr inh,DRD3 agonist,DT40 TDP1 no CPT,DT40 TDP1 CPT
NC(CCc1ccccc1)c1csc(Nc2nncc3ccccc23)n1 (stereo not drawn),-6.0%,3.4,u,3.1,20.6µM*,20.6µM*
COc1ccc(-c2noc(CCC(=O)N3CCN(c4cccc(OC)c4)CC3)n2)cc1,2.1%,102.5,-18.4,43.9*,16.4µM*,u
Cc1cccc(C)c1NC(=O)CSc1nc2ncccc2o1,5.6%,x,x,5.6,-20.5%,0.3%
O=[N+]([O-])c1cc(/C=N/N2CCOCC2)cs1,0.9%,-2.3,-12.5,7.2,-4.7%,11.5%
Cn1c(=O)n(C)c2cc([N+](=O)[O-])c(N3CCN(C(=O)c4ccc(Cl)cc4)CC3)cc21,1.2%,-16.8,-80.0*,-20.4,u,u
O=C(NCCN1CCOCC1)c1cccs1,0.3%,9.9,8.2,-0.2,7.7%,-1.0%
CCCC(C(=O)NCc1cccc(Cl)c1)N1Cc2ccccc2C1=O (stereo not drawn),-3.2%,x,x,0.5,11.6µM*,u
O=c1c2ccccc2oc2cc(-c3ccc(CN4CCOCC4)cc3)ccc12,-4.9%,44.8,0.0,8.3,16.4µM*,13µM*
Cc1ccc(Nc2nc(-c3sc(C)nc3C)cs2)cc1,-9.3%,11.3,71.0,-3.0,0.581µM*,0.92µM*
COCCc1nn2c(=O)cc(COC(=O)COc3ccc(F)cc3)nc2s1,-6.3%,x,x,-11.4,-4.9%,0.9%
COC(=O)c1cc(-c2ccc(S(=O)(=O)N3CCCC3)cc2)c(C(F)(F)F)s1,x,2.6,3.0,-2.4,u,10.0%
Cc1ccc2nc(N(CCN(C)C)C(=O)/C=C/c3cccs3)sc2c1,22.8%,-24.8,u,-11.2,16.4µM*,u
CCN(CC)C(=O)C1=C(C)N(Cc2ccc(OC)cc2)C(=O)C(CC(=O)NCC2CCCCC2)C1 (stereo not drawn),0.0%,-26.9,-12.3,-0.5,20.6µM*,u
CCOc1cc2[nH]c(=O)n(Cc3ccc(C(=O)NCCCN4CCC(C)CC4)cc3)c(=O)c2cc1OCC,x,-4.8,18.0,-0.2,23.1µM*,u
CSCC[C@H](NC(=O)c1ccco1)c1nnc2ccccn12,-2.4%,1.7,9.0,8.0,0.6%,16.1%
Cc1ccc(/C=N/NC(=O)c2ccc3ccccc3c2)s1,-6.0%,-26.8,46.6,-11.6,0.82µM*,0.82µM*
CC(Cc1cccs1)NC(=O)Nc1ccc([N+](=O)[O-])cc1 (stereo not drawn),-0.8%,0.0,-13.7,-6.8,16.4µM*,u
COC(=O)C(C)Sc1ccc2nnc(-c3ccccc3)n2n1 (stereo not drawn),u,16.2,-3.0,1.0,-28.4%,u
CCOC(=O)C[C@H]1c2cc(C(F)(F)F)ccc2S(=O)(=O)N1C(C)C,-4.5%,12.3,24.2,-5.9,u,-10.1%
CCOC(=O)C1CCC(CN(Cc2c(Cl)cccc2Cl)S(=O)(=O)c2ccc(F)cc2)CC1 (stereo not drawn),-1.9%,x,x,1.3,u,u
COc1ccc(OC)c(CN2CCN(C(=O)CNC(=O)c3ccc(C(C)(C)C)cc3)CC2)c1,-2.9%,2.2,-5.3,-10.5,u,u
N#Cc1ccccc1COC(=O)c1ccc(Br)o1,x,-23.9,-27.4,-7.6,-0.2%,-12.9%
COc1ccc(OC)c2cc3ccccc3cc12,-7.2%,-24.2,0.0,6.1,0.92µM*,0.731µM*
COc1cccc(C2c3c(-c4ccccc4)n[nH]c3C(=O)N2c2ccc(C(=O)O)cc2)c1 (stereo not drawn),0.2%,15.3,12.9,-0.8,8.2%,-4.6%
COCCNC(=O)C1CCCN(C(=O)c2ccc3c(c2)C(C)(C)CCC3(C)C)CC1 (stereo not drawn),-0.2%,23.4,-5.0,1.0,u,13µM*
SMILES,ClpP mod,DRD3 antagonist,IL1B secr inh,DRD3 agonist,DT40 TDP1 no CPT,DT40 TDP1 CPT
COCCCNC(=O)Cn1c(=O)n(CCCCCC(=O)NCc2ccc3c(c2)OCO3)c(=O)c2sccc21,x,-1.9,4.9,3.0,-0.1%,1.7%
O=S(=O)(CCNCCc1ccccc1)NC1CCCCC1,-0.8%,-84.5*,20.2,-41.7,-17.4%,-1.5%
O=C(OCc1ccccc1)N1CCC2CC1c1ccc(-c3cccc(F)c3)cc12 (stereo not drawn),-8.1%,-10.5,3.1,2.6,u,u
O=C(c1cc(N2CCOCC2)c(F)cc1[N+](=O)[O-])N1CCOCC1,u,3.6,-1.1,0.0,-4.9%,4.9%
CC(=O)Nc1ccc2nc(CN3CCN(Cc4ccc(F)cc4)C(CCO)C3)ccc2c1 (stereo not drawn),u,-5.1,7.8,-5.3,u,-27.6%
NCCCCNS(=O)(=O)c1ccc2c(Cl)cccc2c1,x,x,x,x,11.9µM*,11.9µM*
CCc1nc2ccc(C(=O)Nc3cccc(NS(C)(=O)=O)c3)cn2c1N(CC)Cc1cccc(Br)c1,0.9%,0.0,-70.4*,-11.9,16.4µM*,u
Cc1ccc(C(=O)Nc2nc3nc(C)cc(=O)n3[nH]2)cc1,-1.2%,x,x,-2.9,-2.6%,1.0%
COc1ccc(-c2cn3ccc4ccccc4c3n2)cc1,28.2µM*,-11.9,-2.0,0.2,u,-21.2%
Cn1c(/C(C#N)=C/c2ccncc2)nc2ccccc21,-2.2%,u,-52.3*,1.5,20.6µM*,u
COc1ccc(NC(=O)C2CCC(C)(C(=O)O)C2(C)C)cc1 (stereo not drawn),-25.7%,-54.8*,13.7,5.3,-3.4%,-11.0%
Cc1ccc(/C=C/C(=O)c2ccccc(=O)c2O)cc1C,-0.9%,-4.4,-81.1*,-4.4,13µM*,23.1µM*
CC(C)C(Cl)=NOC(=O)Nc1ccc(F)cc1,-0.7%,-12.2,-99.6*,-8.5,2.31µM*,1.46µM*
